# Source: PubChem BioAssay (NCATS)
# Records with an inconclusive call do not appear. Entries that show only a call come without a potency. Activity calls are given as the source filed them. Unless noted, calls follow the shape of the dose curve; as a rule, active = well fitted curve in the direction sought with a large enough effect; inconclusive = small, poorly fitted or top-dose-only effect, or another doubt; inactive = no such curve, though single readings can be large; an effect the other way counts as inactive or inconclusive.
# Columns and labels:
# [1] = target: Aldehyde dehydrogenase, mitochondrial (Homo sapiens) (UniProt P05091); experiment: qHTS for Inhibitors of the Aldehyde Dehydrogenase Family (ALDH2) Confirmatory screens (AID 2061303; active = well fitted inhibition curve with a large enough effect; title and protocol of this record describe different tests; also: nearly all actives have a fitted effect of over 45% in size; also: potency is read from the fitted curve at half-maximal effect)
# [2] = target: Retinaldehyde dehydrogenase 3 (Homo sapiens) (UniProt P47895); experiment: qHTS for Inhibitors of the Aldehyde Dehydrogenase Family (ALDH1A3) Confirmatory screens (AID 2061311); also: nearly all actives have a fitted effect of over 60% in size; also: potency is read from the fitted curve at half-maximal effect
# [3] = target: Retinal dehydrogenase 2 (Homo sapiens) (UniProt O94788); experiment: qHTS for Inhibitors of the Aldehyde Dehydrogenase Family (ALDH1A2) Confirmation screens (AID 2061314); also: nearly all actives have a fitted effect of over 65% in size; also: potency is read from the fitted curve at half-maximal effect
# [4] = target: Retinaldehyde dehydrogenase 3 (Homo sapiens) (UniProt P47895); experiment: qHTS for Inhibitors of the Aldehyde Dehydrogenase Family (ALDH1A3) Primary screen (AID 2061315)
# [5] = target: Aldehyde dehydrogenase 1A1 (Homo sapiens) (UniProt P00352); experiment: qHTS for Inhibitors of the Aldehyde Dehydrogenase Family (ALDH1A1) Confirmatory screens (AID 2061316); also: nearly all actives have a fitted effect of over 65% in size; also: potency is read from the fitted curve at half-maximal effect
# [6] = target: Aldehyde dehydrogenase, mitochondrial (Homo sapiens) (UniProt P05091); experiment: qHTS for Inhibitors of the Aldehyde Dehydrogenase Family (ALDH2) Primary screen (AID 2061308); also: nearly all actives have a fitted effect of over 55% in size
# [7] = target: Retinaldehyde dehydrogenase 3 (Homo sapiens) (UniProt P47895); experiment: qHTS for Inhibitors of the Aldehyde Dehydrogenase Family (ALDH1A3) Validation screen (AID 2061312); also: potency is read from the fitted curve at half-maximal effect; nearly all actives have a fitted effect of over 45% in size
compound,measurement,setting,value
CCOC(=O)Cn1c(=O)oc2cc(S(=O)(=O)N3CCN(c4ccc(C(C)=O)cc4)CC3)ccc21,Potency,[1],7.08 µM (active)
same,Potency,[2],0.355 µM (active)
same,Potency,[3],inactive
CCOc1ccc(CCNC(=O)c2ccc(N3N=C(C)CC3=O)cc2)cc1OCC,Potency,[1],1.26 µM (active)
same,Potency,[2],0.1 µM (active)
same,Potency,[3],0.896 µM (active)
same,Potency,[4],inactive
same,Potency,[5],0.896 µM (active)
CC(C)c1ccc(S(=O)(=O)c2cnc(SCC(=O)Nc3ccc4c(c3)OCCO4)[nH]c2=O)cc1,Potency,[1],inactive
same,Potency,[2],inactive
same,Potency,[3],10.1 µM (active)
same,Potency,[4],inactive
O=C(Nc1ccc2c(c1)OCO2)Nc1nnc(-c2ccncc2)s1,Potency,[1],inactive
same,Potency,[6],inactive
same,Potency,[4],inactive
same,Potency,[5],inactive
Cc1noc2c(NCCc3ccccn3)cc(-c3ccccn3)nc12,Potency,[1],inactive
same,Potency,[2],14.1 µM (active)
Cc1nc(CNc2ncnc3ccc(-c4ccoc4C)cc23)cs1,Potency,[1],inactive
same,Potency,[6],inactive
same,Potency,[4],inactive
O=C(Nc1cccc(C(F)(F)F)c1)c1cc(-c2ccc(Cl)cc2)on1,Potency,[1],inactive
same,Potency,[2],inactive
same,Potency,[3],inactive
COc1ccc(N2CCN(C(=S)Nc3cc(C)ccn3)CC2)cc1,Potency,[1],10.1 µM (active)
same,Potency,[2],22.5 µM (active)
same,Potency,[3],12.7 µM (active)
same,Potency,[5],3.18 µM (active)
COc1ccc(CNC(=O)c2cc3c(=O)n(Cc4ccc(OC)cc4)ccc3nc2C)cc1,Potency,[1],inactive
same,Potency,[2],inactive
same,Potency,[3],inactive
same,Potency,[5],inactive
CN(c1ccccc1)c1ccc(CNc2nn3c(=O)c4ccccc4nc3s2)cc1,Potency,[1],11.2 µM (active)
same,Potency,[2],12.6 µM (active)
same,Potency,[3],inactive
same,Potency,[4],inactive
same,Potency,[5],8.96 µM (active)
O=S(=O)(Nc1ccc(O)c(NS(=O)(=O)c2ccccc2)c1)c1ccccc1,Potency,[1],inactive
same,Potency,[6],inactive
same,Potency,[4],inactive
same,Potency,[5],2.83 µM (active)
O=C(Nc1ccc([S+](=O)([O-])Nc2nccs2)cc1)c1ccccn1,Potency,[1],inactive
same,Potency,[6],inactive
same,Potency,[4],inactive
same,Potency,[5],inactive
CC(C)Sc1ncc(Cl)c(C(=O)Nc2nc3ccc(S(C)(=O)=O)cc3s2)n1,Potency,[1],inactive
same,Potency,[2],inactive
same,Potency,[3],inactive
same,Potency,[5],inactive
COc1cccc(N2CCN(c3nc(C(=O)NCc4cccc(C)c4)cs3)CC2)c1,Potency,[1],inactive
same,Potency,[2],inactive
same,Potency,[3],inactive
COc1ccc(CN(Cc2ccccc2)C(=O)c2ccccc2N)cc1COc1ccc(NC(C)=O)cc1,Potency,[1],inactive
same,Potency,[6],inactive
same,Potency,[4],inactive
CCOC(=O)c1ccc(N2CCN(c3cccc(Cl)c3)CC2)c(NC(=O)Nc2ccc(Cl)cc2)c1,Potency,[1],inactive
same,Potency,[2],inactive
same,Potency,[3],inactive
same,Potency,[5],inactive
COc1cccc(-c2cccc(C(=O)N3CCN(C(=O)Nc4ccccc4)CC3)c2)c1,Potency,[1],inactive
same,Potency,[2],inactive
same,Potency,[3],inactive
CCn1cc2nc(SCc3ccc(F)cc3)n(CCc3ccccc3)c(=O)c2n1,Potency,[1],14.1 µM (active)
same,Potency,[2],0.562 µM (active)
same,Potency,[3],7.94 µM (active)
same,Potency,[5],inactive
NCCCNc1ncnc2ccc(-c3ccc4c(c3)OCO4)cc12,Potency,[1],inactive
same,Potency,[6],inactive
same,Potency,[5],11.3 µM (active)
CC(=O)Nc1sc2c(c1-c1nc3ccccc3s1)CN(C1COC1)C2,Potency,[1],12.7 µM (active)
same,Potency,[2],8.96 µM (active)
same,Potency,[3],8.96 µM (active)
same,Potency,[4],inactive
same,Potency,[5],2.52 µM (active)
Cc1ccc(-n2nc(C)c3c(C(=O)Nc4ccc(Br)c(C)c4)cc(C)nc32)cc1,Potency,[1],inactive
same,Potency,[2],inactive
same,Potency,[3],inactive
CC1(C)CCC(C)(C)c2cc3c(cc21)Sc1ccccc1N=C3c1ccc(C(=O)O)cc1,Potency,[1],inactive
same,Potency,[2],inactive
same,Potency,[7],6.31 µM (active)
same,Potency,[3],inactive
same,Potency,[4],inactive
Cc1cc(C)nc(NC(=C(C#N)C#N)N2CCN(c3cccc(C(F)(F)F)c3)CC2)c1,Potency,[1],14.2 µM (active)
same,Potency,[6],inactive
same,Potency,[4],inactive
COc1ccc(Cn2c(=O)[nH]c3cc(C(=O)N4CCN(c5ccccc5)CC4)ccc3c2=O)cc1,Potency,[1],inactive
same,Potency,[2],inactive
same,Potency,[3],inactive
same,Potency,[5],inactive
CCOc1ccc(NC(=O)N2CCN(c3ccc(Cl)c(Cl)c3)CC2)cc1,Potency,[1],inactive
same,Potency,[2],inactive
same,Potency,[3],inactive
same,Potency,[5],inactive
O=C(Nc1cccc(-c2nn3c(=O)cc(N4CCNCC4)nc3s2)c1)c1ccncc1,Potency,[1],7.08 µM (active)
same,Potency,[2],28.2 µM (active)
same,Potency,[3],14.1 µM (active)
same,Potency,[4],inactive
same,Potency,[5],3.18 µM (active)
O=C(NCc1ccc(F)cc1)c1ccc2nnc(-c3cccc(C(F)(F)F)c3)n2c1,Potency,[1],inactive
same,Potency,[2],inactive
same,Potency,[3],inactive
same,Potency,[5],inactive
COc1ccc(NC(c2nnc(-c3ccccc3)o2)c2ccccc2F)cc1Cl (stereo unspecified),Potency,[1],inactive
same,Potency,[2],inactive
same,Potency,[3],inactive
same,Potency,[5],inactive
N#Cc1nc(NCC(F)F)nc(Nc2cc(F)cc(F)c2)n1,Potency,[1],inactive
same,Potency,[6],inactive
same,Potency,[4],inactive
same,Potency,[5],inactive
Cn1nnnc1Sc1ncnc2scc(-c3ccc([N+](=O)[O-])cc3)c12,Potency,[1],inactive
same,Potency,[6],inactive
same,Potency,[4],inactive
Cc1ccc(NC(=O)c2cc(-c3ccc(Br)s3)nc3ccccc23)cc1F,Potency,[1],inactive
same,Potency,[2],inactive
same,Potency,[3],inactive
same,Potency,[5],inactive
O=C(Nc1ccc(N2CCOCC2)c(F)c1)Nc1nnc(-c2ccncc2)s1,Potency,[1],inactive
same,Potency,[6],inactive
same,Potency,[4],inactive
CCN(CC)c1nc2ccccc2nc1C(=O)Nc1ccc(C(C)=O)cc1,Potency,[1],inactive
same,Potency,[2],inactive
same,Potency,[3],inactive
same,Potency,[5],inactive
O=C(CN1CCCN(S(=O)(=O)c2ccc(Br)cc2)CC1)Nc1cccc(C(F)(F)F)c1,Potency,[1],1.15 µM (active)
same,Potency,[2],6.47 µM (active)
same,Potency,[3],25.1 µM (active)
same,Potency,[5],1.45 µM (active)
COc1ccccc1Nc1cc2ccccc2c(=O)[nH]1,Potency,[1],inactive
same,Potency,[2],0.318 µM (active)
same,Potency,[3],inactive
CCc1cc(N2CCOC(c3ccc4cc(OC)ccc4c3)C2)nc(C)n1 (stereo unspecified),Potency,[1],inactive
same,Potency,[2],inactive
same,Potency,[3],inactive
same,Potency,[5],inactive
Cc1cccc(-c2ccc(C=O)cc2)c1,Potency,[1],12.6 µM (active)
same,Potency,[2],0.047 µM (active)
same,Potency,[3],39.8 µM (active)
same,Potency,[5],9.37 µM (active)
O=c1[nH]c2ccc(NCc3ccc(-c4ccc(F)cc4)o3)cc2[nH]1,Potency,[1],0.914 µM (active)
same,Potency,[2],inactive
same,Potency,[3],inactive
Cc1ccc(NC(=O)N2CCN(c3ccc(Cl)c(Cl)c3)CC2)cc1,Potency,[1],inactive
same,Potency,[2],inactive
same,Potency,[3],inactive
same,Potency,[5],inactive
O=C1c2ccccc2NC(c2ccc(-c3cccc(F)c3)o2)N1O (stereo unspecified),Potency,[1],20.1 µM (active)
same,Potency,[4],inactive
same,Potency,[5],6.34 µM (active)
O=S1(=O)N=C(Sc2ccc3c(c2)OCCO3)c2ccccc21,Potency,[1],inactive
same,Potency,[4],inactive
CC(=O)Nc1sc2c(c1-c1nc3ccccc3s1)CCN(Cc1ccccc1)C2,Potency,[1],inactive
same,Potency,[2],25.1 µM (active)
same,Potency,[4],inactive
Oc1ccc(Nc2nc(-c3ccncc3)nc3ccccc23)cc1F,Potency,[1],inactive
same,Potency,[4],inactive
COc1ccc(N2CCN(S(=O)(=O)c3ccc4c(c3)CC(=O)N4)CC2)cc1,Potency,[1],inactive
same,Potency,[2],inactive
same,Potency,[4],inactive
same,Potency,[5],5.17 µM (active)
NC(=O)c1c(NC(=O)c2ccco2)sc2c1CCCC2,Potency,[1],8.96 µM (active)
same,Potency,[3],10.1 µM (active)
same,Potency,[4],inactive
same,Potency,[5],3.57 µM (active)
COc1ccc(C2Nc3ccccc3C(=O)N2Cc2ccco2)cc1COc1ccccc1 (stereo unspecified),Potency,[1],inactive
same,Potency,[2],inactive
same,Potency,[4],inactive
CC(C)(C)OC(=O)N1CCN(c2ccc(NCc3ccc(-c4ccc(C#N)cc4)s3)cc2)CC1,Potency,[1],0.179 µM (active)
same,Potency,[3],inactive
same,Potency,[4],inactive
same,Potency,[5],12.7 µM (active)
CC(C)N1CCc2c(sc(NC(=O)Cc3ccccc3)c2-c2nc3ccccc3s2)C1,Potency,[1],inactive
same,Potency,[2],inactive
same,Potency,[4],inactive
same,Potency,[5],inactive
O=C1Nc2ccccc2/C1=C\c1ccc(O)c(Cl)c1,Potency,[1],10.1 µM (active)
same,Potency,[3],10.1 µM (active)
same,Potency,[4],inactive
COc1ccc(-c2no[n+]([O-])c2C#N)cc1,Potency,[1],inactive
same,Potency,[4],inactive
Cc1ccsc1CN(C)c1ncnc2ccc(-c3ccoc3C)cc12,Potency,[1],inactive
same,Potency,[3],11.3 µM (active)
same,Potency,[4],inactive
COC(=O)[C@H](Cc1ccc(OC)cc1)NC(=O)[C@@H]1CNCCN1S(=O)(=O)c1ccccc1,Potency,[1],inactive
same,Potency,[3],inactive
CC(=O)N1CCN(c2nc(-c3ccc(Br)cc3)cs2)CC1,Potency,[1],25.1 µM (active)
same,Potency,[2],12.6 µM (active)
same,Potency,[4],inactive
same,Potency,[5],inactive
COc1ccc(S(=O)(=O)N2CCC3(CC2)CC(CC(=O)NC2CC2)CCO3)cc1 (stereo unspecified),Potency,[1],inactive
same,Potency,[3],inactive
CC(=O)c1ccc(NC(=O)c2cc(-c3ccc(C)s3)nc3ccccc23)cc1,Potency,[1],inactive
same,Potency,[3],inactive
COc1ccc(-n2cc(C(=O)Nc3cc(F)ccc3F)c3ccccc3c2=O)cc1,Potency,[1],inactive
same,Potency,[3],inactive
same,Potency,[5],11.5 µM (active)
O=C(Nc1cccc(-c2ccc(N3CCOCC3)nn2)c1)Nc1cccc(C(F)(F)F)c1,Potency,[1],inactive
same,Potency,[2],inactive
same,Potency,[5],inactive
Brc1ccc(-c2ccc(C3Nc4cccc5cccc(c45)N3)o2)cc1,Potency,[1],0.896 µM (active)
same,Potency,[2],7.12 µM (active)
same,Potency,[5],10.1 µM (active)
COc1ccc(-c2ccc(CNc3ccc4[nH]c(=O)[nH]c4c3)o2)cc1Cl,Potency,[1],1.82 µM (active)
same,Potency,[5],7.26 µM (active)
O=C([C@@H]1C[C@H](Oc2ccccc2)CN1S(=O)(=O)c1cccc(F)c1)N1CCOCC1,Potency,[1],inactive
same,Potency,[3],inactive
O=C(OCC#CCSc1nnc(-c2cccc3ccccc23)o1)c1ccco1,Potency,[1],6.34 µM (active)
same,Potency,[4],inactive
same,Potency,[5],6.34 µM (active)
COC(=O)c1ccc(NC(=O)CN2CCN(c3ccc(Cl)cc3)CC2)cc1,Potency,[1],18.2 µM (active)
same,Potency,[3],18.2 µM (active)
O=C(Nc1cccnc1)c1ccco1,Potency,[1],12.7 µM (active)
same,Potency,[4],inactive
same,Potency,[5],6.34 µM (active)
COc1cc(F)ccc1-c1ccnc2nc(Cc3ccc(F)cc3)nn12,Potency,[1],inactive
same,Potency,[5],inactive
CC(C)N1CCc2c(sc(NC(=O)C3CC3)c2-c2nc3ccccc3s2)C1,Potency,[1],inactive
same,Potency,[3],5.65 µM (active)
same,Potency,[4],inactive
same,Potency,[5],7.98 µM (active)
O=C(CCC#CCSc1nnc(-c2cccc3ccccc23)o1)c1ccccc1,Potency,[1],20.1 µM (active)
same,Potency,[4],inactive
CC(C)NS(=O)(=O)c1ccc(OCC(=O)N2CCN(c3ccccc3F)CC2)cc1,Potency,[1],inactive
same,Potency,[3],inactive
COc1ccc(NC(=O)CN(C)S(=O)(=O)c2ccc(C(=O)N3CCOCC3)s2)cc1,Potency,[1],inactive
same,Potency,[3],inactive
